Experimental data taken from PubChem BioAssay (NCATS).
Results filed as inconclusive are left out. Calls of active or inactive are those of the source. The call rests on the fitted dose curve; in most records, active means well fitted curve in the direction sought with a large enough effect; inconclusive means small, poorly fitted or top-dose-only effect, or another doubt; inactive means no such curve, though single readings can be large; an effect the other way counts as inactive or inconclusive.

Assays:
[1] = Cell Viability - LYMP1-003 - Assay at 24 hr (AID 963)
Outline: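 Concentration-response qHTS: ATP loss measured by CellTiter-Glo luminescence after 24 h compound exposure at 37 C. Cells were LYMP1-003 human lymphoblastoid, 2500 per well. AC50 derived via standard Hill equation modeling.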

[2] = Cell Viability - LYMP1-003 - Assay at 40 hr (AID 964); further: series mostly up to about 92 µM; nearly all actives have a fitted effect of over 60% in size
Outline: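 Viability is taken as cellular ATP, read by CellTiter-Glo luminescence after 40 h of compound exposure at 37 C. Cells: human lymphoblastoid line LYMP1-003 at 2500/well; AC50 values derived by Hill-equation fitting of concentration-response data.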

[3] = Cell Viability - LYMP2-003 (AID 965);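 further: cells exposed to compounds for 24 h before reading; nearly all actives have a fitted effect of over 50% in size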
Outline: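 qHTS, human lymphoblastoid line, 2500 cells/well, complete medium. 24 h drug, 37 C. ATP-based luminescent readout; Hill-fit AC50.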

[4] = Cell Viability - LYMP2-004 (AID 966); further: nearly all actives have a fitted effect of over 65% in size
Outline: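 AC50 values come from Hill modelling of concentration-dependent loss of intracellular ATP, measured by CellTiter-Glo luminescence. Human LYMP2-004 lymphoblastoid cells (2500/well) were exposed to compound for 24 h at 37 C.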

[5] = Cell Viability - LYMP2-005 (AID 967); further: series mostly up to about 92 µM
Outline: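 Luciferase-based ATP quantitation served as the viability measure in human lymphoblastoid LYMP2-005 cells exposed to test compounds for 24 h at 37 C in complete culture medium. Potency (AC50) was obtained by fitting concentration-response curves with the Hill equation.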

[6] = Cell Viability - LYMP2-009 (AID 968); further: series mostly up to about 92 µM; nearly all actives have a fitted effect of over 55% in size
[7] = Cell Viability - LYMP2-011 (AID 969); further: nearly all actives have a fitted effect of over 60% in size
Outline: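 Cytotoxicity qHTS with ATP content as read-out: lymphoblastoid cells (2500/well) exposed to compound for 24 h at 37 C, then luciferase luminescence measured. Concentration-response data fitted with the standard Hill equation to give AC50.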

[8] = Cell Viability - LYMP2-013 (AID 970); further: series mostly up to about 92 µM; nearly all actives have a fitted effect of over 55% in size
Outline: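 qHTS cytotoxicity: ATP-dependent luminescence (CellTiter-Glo, 30 min room temperature) read after 24 h compound exposure at 37 C of 2500 LYMP2-013 lymphoblastoid cells per well. Concentration-response fitted with Hill equation to give AC50.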

[9] = Cell Viability - LYMP2-015 (AID 971); further: nearly all actives have a fitted effect of over 55% in size
Outline: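 Cytotoxicity readout: decrease in intracellular ATP (CellTiter-Glo luminescence) in 2500 LYMP2-015 lymphoblastoid cells/well after 24 h compound exposure at 37 C. Concentration-response data fitted with the standard Hill equation to give AC50.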

[10] = Cell Viability - LYMP2-017 (AID 972); further: series mostly up to about 92 µM; nearly all actives have a fitted effect of over 55% in size
Outline: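 CellTiter-Glo luminescence (cellular ATP, 30 min RT) measured cytotoxicity after 24 hr compound treatment at 37 C. Cells were a human lymphoblastoid line, LYMP2-017, plated at 2500/well and incubated 5 hr first; concentration-response fitted with Hill equation for AC50.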

[11] = Cell Viability - LYMP2-019 (AID 973); further: nearly all actives have a fitted effect of over 55% in size
Outline: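 AC50 values come from Hill-equation fits of luminescent intracellular ATP (CellTiter-Glo, 30 min, room temperature) following 24 h compound exposure at 37 C. Cells: LYMP2-019 lymphoblastoid line, 2500 per well, in complete culture medium.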

[12] = Cell Viability - LYMP2-021 (AID 974); further: nearly all actives have a fitted effect of over 55% in size
Outline: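 AC50 values come from Hill-equation fits to CellTiter-Glo luminescence (ATP content), read after 24 hour compound exposure at 37 C of 2500 LYMP2-021 lymphoblastoid cells/well; tetraoctylammonium bromide as positive control.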

[13] = Cell Viability - LYMP2-023 (AID 975)
Outline: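 Intracellular ATP, read by CellTiter-Glo luminescence, reports viability after 24 hr compound exposure at 37 C. 2500 lymphoblastoid cells/well (LYMP2-023) seeded 5 hr beforehand; Hill fits give AC50; positive control tetraoctylammonium bromide.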

[14] = Cell Viability - LYMP2-025 (AID 976); further: series mostly up to about 92 µM
Outline: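 Cytotoxicity read as loss of intracellular ATP (luciferase luminescence) after 24 h compound treatment at 37 C. Uses LYMP2-025 lymphoblastoid cells in 1536-well format; Hill-equation modelling gives AC50; tetraoctylammonium bromide as positive control.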

[15] = Cell Viability - LYMP2-002 (AID 977); further: series mostly up to about 92 µM
Outline: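 Human lymphoblastoid cells (2500/well) in complete medium were preincubated 5 hr at 37 C, then exposed to compounds for 24 hr at 37 C. Intracellular ATP was read by CellTiter-Glo luminescence; AC50 came from Hill-equation concentration-response fits.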

[16] = Cell Viability - LYMP2-006 (AID 978); further: series mostly up to about 92 µM; nearly all actives have a fitted effect of over 60% in size
Outline: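 In this cytotoxicity screen, the human lymphoblastoid line grew in complete medium with test compounds for 24 hr at 37 C. Cellular ATP served as the viability signal.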

[17] = Cell Viability - LYMP2-007 (AID 979);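 further: cells exposed to compound for 24 h before reading; nearly all actives have a fitted effect of over 60% in size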
Outline: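 AC50 values come from Hill-equation fits of luminescent intracellular ATP (CellTiter-Glo, 30 min, room temperature) following 24 h compound exposure at 37 C. Cells: LYMP2-007 lymphoblastoid line, 2500 per well, in complete culture medium.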

[18] = Cell Viability - LYMP2-008 (AID 980); further: nearly all actives have a fitted effect of over 60% in size
Outline: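 Cytotoxicity determined from ATP-dependent luciferase luminescence (CellTiter-Glo) following 24 h compound exposure of human lymphoblastoid LYMP2-008 cells at 37 C. Concentration-response data fitted to the Hill equation to give AC50.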

[19] = Cell Viability - LYMP2-010 (AID 981); further: nearly all actives have a fitted effect of over 55% in size
Outline: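 CellTiter-Glo ATP luminescence measured cytotoxicity after 24 h compound exposure at 37 C. LYMP2-010 cells were seeded at 2500/well, with tetraoctylammonium bromide as control; concentration-response curves gave AC50 values by the Hill equation.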

[20] = Cell Viability - LYMP2-012 (AID 982)

Measured: outcome

CN(C)CCOC(c1ccccc1)c1ccccc1 (tested in a mixture with another compound)
inactive: all assays above
